High-throughput results as filed in PubChem.
IMPase Li cell – cell-permeable IMPase inhibitors with lithium potentiation; Potency, µM (series often up to 59.4 µM), for inactives: at the highest dose activity, negative = IMPase inhibition, usual class: inhibitors; CHO-M1 cells, IP1 TR-FRET (IP-One), carbachol + lithium; AID 1457; 210,000 compounds, 0.35% hits;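 also: IP1 builds up when IMPase is blocked and the TR-FRET signal falls; potency is read from the fitted curve at half-maximal effect; plate controls were basal vehicle for no effect and high inhibitor control for full effect; nearly all actives have a fitted effect of over 50% in size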
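Lithium-sensitised IP1 accumulation assay; M1-expressing CHO cells treated 30 min at 37C with compound. Competitive antibody detection by time-resolved FRET followed a 10 min room-temperature lysis step.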
PNC assembly inh – inhibitors of perinucleolar compartment assembly. PC3M PTB-GFP, PNC prevalence imaging, 16 h; active compounds read low. activity change (PNC), negative = inhibition, % at 10 µM. 140,000 compounds, 3.1% hits;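 active = readout at or below -70, meaning at least 70% loss of cells showing the perinucleolar compartment, a nuclear body marking cancer cells; inconclusive = readout between -30 and a set limit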;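 also: plate controls were DMSO wells for no effect and camptothecin positive control wells for full effect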
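Compounds are pinned in duplicate onto adhered PC3M cells stably expressing GFP-tagged PTB and incubated 16 h at 37 C. Cells are then fixed, nuclei stained with Hoechst, and PNC-positive cells counted.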
12-hLO inh – inhibitors of human 12-lipoxygenase (ALOX12); 150,000 compounds, 0.12% hits; P18054; AID 1452; Potency, µM (titrated, usually from 57.1 µM), for the others: top-dose activity change, negative = inhibition, usual class: inhibitors; purified 12-hLO, xylenol orange hydroperoxide absorbance; also: potency is read from the fitted curve at half-maximal effect; nearly all actives have a fitted effect of over 55% in size
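Hydroperoxide formation by human 12-lipoxygenase from 40 uM arachidonic acid was followed colorimetrically via ferric-xylenol orange complex, using the 573/405 nm absorbance ratio. Enzyme concentration was 150 nM, with 30 min reaction at room temperature.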
IMPase cell inh – membrane-permeable compound that blocks inositol monophosphatase; P97697; inhibition (IP1 accumulation), % at 46.1 µM; 120,000 tested, under 10 active; CHO-M1 cells, IP1 accumulation, HTRF TR-FRET ratio; AID 901; active = well fitted curve in the direction sought with a large enough effect in the signal ratio, not every such curve was filed as active; inconclusive = small, poorly fitted or top-dose-only effect, or a change in a side signal; inactive = no such curve, though single readings can be large or run the other way; the % refers to the signal ratio;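 also: cells stimulated with carbachol in lithium chloride buffer; plate controls were DMSO basal wells for no effect and reference inhibitor wells for full effect; higher means more IMPase inhibition seen as more IP1 and lower FRET ratio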
Target sequence (P97697 whole entry, looked up): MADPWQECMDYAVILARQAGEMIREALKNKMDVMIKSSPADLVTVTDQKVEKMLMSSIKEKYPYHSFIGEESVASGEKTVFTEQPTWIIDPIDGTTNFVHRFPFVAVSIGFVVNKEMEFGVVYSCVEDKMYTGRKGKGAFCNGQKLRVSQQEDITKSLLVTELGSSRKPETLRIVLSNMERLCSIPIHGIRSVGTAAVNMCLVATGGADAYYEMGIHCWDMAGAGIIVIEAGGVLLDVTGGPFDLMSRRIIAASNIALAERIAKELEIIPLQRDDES
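The IP-One HTRF competitive assay in carbachol-stimulated CHO-M1 cells quantifies cellular IP1. Compounds spanned up to 46 uM final, and activity is expressed as AC50 from concentration-response fits of the ratio and donor data.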
Starred values were filed as active, the others as inactive; ? = inconclusive; nt = no result shown; [ ] = remark or other dose. This excerpt belongs to a sample that is enriched for hits. Unless noted, calls follow the shape of the dose curve; as a rule, active = well fitted curve in the direction sought with a large enough effect; inconclusive = small, poorly fitted or top-dose-only effect, or another doubt; inactive = no such curve, though single readings can be large; an effect the other way counts as inactive or inconclusive. Unless noted, % is scaled to controls: 0 for no effect and ±100 for the full control effect.

SMILES	IMPase Li cell	PNC assembly inh	12-hLO inh	IMPase cell inh
O=C(Cc1ccccc1)Nc1ccc(Br)c(Cl)c1	12%	-82*	-4%	nt
Cc1cccc(Oc2nc3c(c(=O)n(C)c(=O)n3C)n2C)c1	1%	nt	nt	7
CCOC(=O)N1CCC(N2Cc3cccc(C(=O)Nc4ccc(CC)cc4)c3C2=O)CC1	22%[38.3 µM]	-108*	0%	1
COC(=O)[C@H]1CC2(CC=C(C)C)C(=O)[C@@](CC=C(C)C)(C(=O)C(C(=O)c3ccccc3)=C2OC)C1(C)C (tested in a mixture with another compound)	4%	nt	3%	nt
O=C(c1ccccc1)c1ccc2n1CC[C@H]2C(=O)O	8%	nt	3%[25.6 µM]	3[20.6 µM]
c1ccc2c(c1)Cc1cc3cc4c(cc3nc1-2)OCO4	1%	nt	-15%	nt
c1ccc(-c2cc3c(N4CCCC4)ncnc3s2)cc1	24%	nt	nt	nt
Cc1nc2ccccc2c(=O)n1CC(=O)N1CCOCC1	14%[38.3 µM]	-85*	2%	-5
O=C(/C=C/c1ccco1)Nc1ccccn1	-1%	?	2%	0
Cc1sc2ncn(CC(=O)NCCCOC(C)C)c(=O)c2c1S(=O)(=O)N1CCN(c2ncccn2)CC1	-2%	nt	nt	nt
CCC(C)n1c(=S)[nH]c2c(sc3ccc([N+](=O)[O-])cc32)c1=O (stereo unspecified)	3%	-15	0%	nt
Cc1cc(C(=O)Nc2cccc(C(=O)O)c2)c(C)o1	9%[38.3 µM]	-18	6%	-3
O=C(NC1CCCCC1)N1CCCC1	-1%	-25	1%	5
COc1ccc(N(C(=O)c2ccc(C(C)(C)C)cc2)S(=O)(=O)c2ccc(Cl)cc2)cc1	nt	nt	nt	-9
O=S1(=O)CCC(NC(=S)NC2CCS(=O)(=O)C2)C1 (stereo unspecified)	-3%	48	-3%	nt
CO/C=C\C=C/c1nnn(-c2ccc(Cl)cc2)n1	-2%	-94*	-20%	nt
COc1ccc(/C=C/C(=O)c2ccc(NC(=O)c3cccs3)cc2)cc1OC	16%[38.3 µM]	-83*	-2%	-3[1.84 µM]
Cc1ccc(NCc2nnc(SCC#N)o2)c(C)c1	6%	-100*	-5%	10
S=C(NCCN1CCOCC1)Nc1cccc(Cl)c1	-11%	16	-4%	nt
CCOc1ccc(Cc2nnc(N)s2)cc1OCC	21%[38.3 µM]	-86*	1%	-6
Cc1ccc(C(C)C)c(OCc2ccc(C(=O)N/N=C/c3ccc(O)c(O)c3)cc2)c1	-7%	-124*	-3%	nt
S=C(NCCSCc1ccc(Cl)cc1Cl)Nc1ccccc1	2%[38.3 µM]	68	25µM*	6
COCc1nc2ccccc2n1CCCOc1ccccc1	-7%[38.3 µM]	-106*	-2%	4
CCN(CC)S(=O)(=O)c1ccc(NC(=S)NC(=O)CC(C)C)cc1	9%	-83*	-6%	nt
COc1cc(-c2ccc(N=Nc3ccc4c(S(=O)(=O)O)cc(S(=O)(=O)O)c(N)c4c3O)c(OC)c2)ccc1N=Nc1ccc2c(S(=O)(=O)O)cc(S(=O)(=O)O)c(N)c2c1O	139%	nt	-6%	?
SMILES	IMPase Li cell	PNC assembly inh	12-hLO inh	IMPase cell inh
Cc1cc(C)c(NC(=O)CN2C(=O)NC3(CCCCC3)C2=O)c(Cl)c1	-3%[38.3 µM]	-13	-4%	-5
CC(C)c1cc(/C=C(\C#N)C(=O)NCCCc2ccccc2)cc(C(C)C)c1O	-12%	nt	nt	nt
C=CCN1c2ccccc2[C@]23C[C@@H](C(=O)OC)N(C(=O)COCc4ccccc4)C2=NC(C(=O)OC)=C(C(=O)OC)[C@H]13	5%	nt	4%[11.4 µM]	nt
S=C(NCCN1CCOCC1)Nc1ccccc1Cl	8%	?	-4%	nt
COc1ccc(NCc2nc3ccccc3n2CCOc2ccc(C)cc2)cc1	15%	-113*	-4%	nt
CCC(Oc1ccccc1)C(=O)Nc1nnc(C)s1 (stereo unspecified)	-4%[38.3 µM]	-117*	-1%	-5
COc1ccccc1[C@H]1C(c2ccccc2)=NN(c2ccccc2)[C@@H]1CO	25µM*	nt	-2%[0.00818 µM]	nt
O=[N+]([O-])c1c(C(Cl)Cl)nn(-c2ccccc2)c1N1CCOCC1	7%	nt	nt	nt
CCOC(=O)C1=NN(C(=O)c2ccccc2)C(O)(c2ccc(C)cc2)C1 (stereo unspecified)	-5%	-95*	-6%	nt
C=CCn1c2ccccc2n2nc(C)c(=O)nc12	-3%	-100*	1%	-10
O=C(CC1SC(=Nc2ccccc2)N(CCc2ccccn2)C1=O)Nc1ccc(F)cc1 (stereo unspecified)	-1%	?	6%	nt
CCOC(=O)N/N=C/c1ccccc1-c1cc(OC)ccc1OC	1%	nt	nt	nt
CCOC(=O)c1c(C)oc2c1c(C(c1cccnc1)N1CCN(C)CC1)c(O)c1ccccc12 (stereo unspecified)	6%[38.3 µM]	-13	-28%	5
CC(C)CCNC(=O)C(c1ccncc1)N(Cc1cccs1)C(=O)Cn1nnc(-c2ccc(F)cc2)n1 (stereo unspecified)	5%	-100*	-5%	-4
CSCC[C@H](NC(=O)c1ccc(Cl)c(S(=O)(=O)N2CCCC2)c1)c1nc2ccccc2[nH]1	nt	?	18µM*	-6
COc1ccc(-c2[nH]c(-c3ccc(Cl)cc3)nc2SCC(=O)Nc2nccs2)cc1	14%	2	1%	nt
O=C(CCCC(=O)N(CC(=O)NC1CCCC1)C1CCCC1)Nc1ccccn1	-11%[38.3 µM]	-123*	-3%	11
O=C(O)c1cc(S(=O)(=O)N2CCOCC2)ccc1N1CCCCC1	-3%	nt	nt	nt
Cc1nc2ccccn2c1C(=O)N/N=C/c1cc(C)n(-c2ccc(Cl)cc2)c1C	17%	-100*	-1%	9
CCOC(=O)c1nn(-c2ccc(OCC)cc2)c2nc(-c3ccco3)c(C#N)c(=O)n12	?	59	4%	nt
COc1ccc(COn2c(=O)c(C)[n+]([O-])c3ccccc32)cc1OC	20%[38.3 µM]	-111*	-4%	16
COc1ccc(-c2[nH]c(-c3ccccc3)nc2SCC(=O)Nc2nccs2)cc1	-1%	-98*	3%	nt
O=C(Nc1cccc2c1C(=O)NC2=O)c1ccc(S(=O)(=O)N2CCCC2)cc1	-1%[38.3 µM]	-111*	-2%	-8
O=C(c1ccc(F)cc1)N1CCN(Cc2ccccc2Br)CC1	34%[38.3 µM]	-99*	-4%	8[1.84 µM]
O=C(CCS(=O)(=O)Cc1ccc(Cl)cc1)NCCc1ccccc1	-9%	nt	nt	nt
COC(=O)CSc1nc2sc3c(c2c(=O)n1-c1ccccc1)C(C)CCC3 (stereo unspecified)	nt	nt	nt	-2
COc1ccc(C)cc1NC(=O)N1CCCc2ccccc21	25µM*	nt	nt	nt
Cc1ccc(C(=O)Nc2ncc(Cc3ccc(SC(F)F)cc3)s2)cc1	17%	-82*	0%	4
O=C(N/N=C/c1ccc(Cl)cc1)c1sccc1OCc1ccc(F)cc1	9%	-119*	-3%	11
C=C1C(c2ccc(C)cc2)=CCc2cc(C)cc(C)c21	13%	nt	nt	nt
